# Assay outcomes from PubChem.
# A selection follows.
# aSyn 5UTR act – Activators working through SNCA 5'UTR binding (MLPCN); alpha-synuclein 5'UTR reporter, activators screen; activity score, % (tested at 7.5 µM), hits read low; 300,000 compounds, 7.1% hits; in the data active = activity score below about -60%
# A number is an active result; – = inactive.
SMILES,aSyn 5UTR act
COc1ccc(O)c(/C=N/Nc2nc3ccccc3[nH]2)c1,-81
Cc1nn2c3c(cnc2c1-c1ccccc1)C(=O)CCC3,-89.6
COc1cc(/C=N/Nc2nc3ccccc3[nH]2)ccc1O,-270
Cc1ccc(/C=C/C(=O)Nc2cccc3cccnc23)o1,-132.3
COc1cccc(NC(=O)c2ncc(Cl)c(Cl)c2Cl)c1,-224
O=C(Nc1ccc(OC(F)(F)F)cc1)c1ccc2nc[nH]c2c1,-64
CC(=C/c1ccccc1)/C=N/n1cnnc1,–
O=C(NNC(=O)c1cccs1)c1ccc2ccccc2c1,-70.7
Cc1ccc(C(=O)Cc2cc3ccccc3oc2=O)c(C)c1,-130
CCN(CC)CCOC(=O)C(Cc1ccco1)Cc1cccc2ccccc12 (stereo not given),–
O=C1NC(=Nc2ccccc2)S/C1=C\c1cccn1-c1ccccc1,-388
Cc1ccccc1/C=C\c1nc2ccccc2c(=O)[nH]1,-142.2
Cn1cnnc1SCC(=O)c1c[nH]c2ccccc12,-92
CC(=O)Nc1ccc(/C=N/N2CCCCC2)cc1,-96.2
COc1ccc(NC(=O)Nc2cc(C)ccc2F)cc1OC,-77
Cc1ccc(Nc2ccc([N+](=O)[O-])cn2)cc1Cl,-93
COc1ccc(NC(=O)c2nc(S(=O)(=O)Cc3cccc(C)c3)ncc2Cl)c(OC)c1,–
NNc1ccc(Cl)c(C(=O)O)c1,-180.0
O/N=C/c1cn(-c2ccccc2)nc1-c1ccc2c(c1)OCCO2,-72
Cn1c(=O)c(C(=O)NC2CCCCCC2)c(O)c2ccccc21,-72
Cc1cccc(/C=N/NC(=O)c2c(-c3ccccc3)noc2C)c1O,–
COc1cccc(NC(=O)CC(=O)c2ccc([N+](=O)[O-])cc2)c1,-115
CCCCC(=O)NC(c1cccs1)c1cc(Cl)c2cccnc2c1O (stereo not given),–
O=S(=O)(/N=C(/Nc1ccccn1)c1ccc(Cl)cc1)c1ccc(Cl)cc1,-91
CN(C)S(=O)(=O)c1cccc(C(=O)Nc2ccc(Cl)cn2)c1,-116
SMILES,aSyn 5UTR act
Cc1sc(NC(=O)c2ccc(F)cc2)c(CN2CCCCCC2)c1C,-174.2
COc1ccccc1OCC(=O)Nc1cccc(-c2nnc(-c3ccco3)o2)c1,-87
O=C(N/N=C/c1cc2c(cc1[N+](=O)[O-])OCO2)c1ccccn1,-81
Brc1ccc(-c2nnc(-c3ccccc3Br)o2)cc1,-100.1
Cc1c(C(=O)Nc2cccnc2)oc2ccc(Br)cc12,-246
COc1c(C)cccc1C(=O)Nc1ccc(CN2CCCCC2)cc1,-101
CCOC(=O)C/C(=N\Nc1ncnc2ccccc12)c1ccccc1,-138.8
CCOC(=O)N1CCc2c(sc(NC(=O)C3COc4ccccc4O3)c2C(N)=O)C1 (stereo not given),-109
O=C(COC(=O)c1cc(=O)[nH]c2ccccc12)Nc1nc(-c2ccccc2)cs1,-73
COc1ccc(OCC(=O)Nc2ccccc2Cl)cc1,-110.6
O=C(COc1ccccc1Cl)NCc1ccccc1,-72.3
Nc1nc(Cl)nc2ccc(Br)cc12,-123
Cc1ccc2c(c1)COc1c3ccc(C(=O)N4CCCCC4)cc3nn1-2,-108
COc1ccc(C(=O)Nn2c(SCC(=O)NCC3CCCO3)nc3ccccc3c2=O)cc1 (stereo not given),–
COc1ccc(NC(=O)Nc2cc3oc4ccccc4c3cc2OC)cc1,-152
COCCN=c1scc(-c2cccs2)n1/N=C/c1ccc(O)c(O)c1O,–
COc1ccc(OCc2cc(C(=O)NCC3CCCCO3)no2)c(Cl)c1 (stereo not given),-152
CCOC(=O)c1ccc(NC(=S)NC(=O)c2nn(CC)cc2Br)cc1,-66
Cc1ccc(NC(=O)c2ccc3nc[nH]c3c2)c(O)c1,-99
O=C(N/N=C/c1cccs1)c1ccc2c(c1)OCO2,-65.4
CN(CCCC(=O)O)c1ccc(N=Nc2ccc([N+](=O)[O-])cc2)cc1,-65
COc1ccc(-c2noc(N(C)CC(=O)Nc3cccc(C(F)(F)F)c3)n2)cc1,-76.3
O=C(/C=C/c1ccc(Cl)cc1Cl)NC(=S)Nc1ccccn1,-224
O=[N+]([O-])c1cc(/C=N\Nc2ccccn2)ccc1Cl,-91
Cc1cc(C2=NNC(=Nc3ccccc3)SC2)c(C)n1C,-80
SMILES,aSyn 5UTR act
CC1CCC(=O)N(CCSc2ccccc2)CC1 (stereo not given),-116
O=C(CSC(=S)N1CCOCC1)Nc1nc(=O)c2ccccc2s1,-85
CCOC(=O)c1c(C)[nH]c(C(=O)COC(=O)C2CC2C)c1C (stereo not given),-143
Oc1ccc(N=Nc2ccc3c(c2)OCCO3)c(O)c1,–
Oc1ccc(-c2csc(Nc3ncccn3)n2)c(O)c1,-165
Cc1cc(C(=O)Nc2sc3c(c2C#N)CCCCC3)cs1,-94
c1ccc(-n2nnc3c(N4CCOCC4)ncnc32)cc1,–
CC(C)C(=O)NC(c1ccc(Cl)cc1Cl)c1ccc2cccnc2c1O (stereo not given),–
O=C(N/N=C/c1cc2c(cc1Br)OCO2)c1cc2ccccc2o1,-66
Cc1nc(-c2ccc(NC(=O)c3ccc(Br)o3)cc2)cs1,-174.9
S=C(Nc1ccc(Cl)cc1)c1nc2ccccc2s1,-127
Clc1ccc(CSc2nncn2-c2ccc3c(c2)OCCO3)cc1,–
CCOC(=S)NC(=O)c1sc2ccccc2c1Cl,-84
COc1ccccc1-c1cc2ccccc2[nH]1,-207
CCN(CC)c1ccc(NC(=O)Nc2ccc(C(C)=O)cc2)cc1,-68.4
Cc1cc(OCCN2CCOCC2)ccc1[N+](=O)[O-],-80.2
COc1c(OC(C)=O)ccc(/C=C/c2ccc3cccc(OC)c3n2)c1[N+](=O)[O-],-146
COc1cc(CN2CCC(C(=O)NCCC(C)C)CC2)ccc1OCc1ccccc1,-173.0
Cn1c(SCc2ccc(F)cc2)nnc1-c1cnccn1,-85
Cc1nc2c(-c3ccccc3)c(C)nn2c(N)c1-c1ccccc1,-137.5
O=C(NCCCc1ccccc1)c1cccs1,-88.1
Cc1cccc(-n2[nH]c3c4c(ccc3c2=O)C(=O)c2ccccc2C4=O)c1,-62
CCN(CC)CCn1c2ccccc2c2nc3ccccc3nc21,-213
O=C(Nc1ccccc1)Nc1cccc2cccnc12,-178
CCn1c(-c2ccc(N(C)C)cc2)nc2ccccc21,-97
SMILES,aSyn 5UTR act
Cn1c(CN2CCCCC2)nc2cc(NC(=O)c3cccs3)ccc21,-68
Cc1nn(-c2ccccc2)c(N)c1N=Nc1ccc(Cl)cc1,-175
O=[N+]([O-])c1cc(/C=N/O)ccc1Oc1ccccc1Cl,-65
Cc1ccc(Cl)c(N/C=C/C(=O)c2ccccc2)c1,-143.6
CC(C)(C)c1cc(NCCCn2ccnc2)n2ncc(-c3ccc(Cl)cc3)c2n1,-109
COc1ccc(Cn2c(C3CC3)nc3ccc(NC(=O)c4ccco4)cc3c2=O)cc1,-151.5
Cc1nc2ccc(NC(=O)c3ccc(Br)o3)cc2s1,-185.7
COC(=O)CNC(=O)C1(C)C=CCN1C(=O)c1ccccc1 (stereo not given),-73.6
O=C1C(=O)N(c2cccc(Cl)c2)C(c2ccccc2[N+](=O)[O-])/C1=C(\O)c1ccccc1 (stereo not given),-87.9
Cn1c(-c2ccc3c(c2)OCO3)cnc1NCc1ccccc1Cl,-95
Cc1cc2c(C)nc(N/N=C/c3ccc(F)cc3)nc2o1,-72
COc1ccc(C(=O)O/N=C(\N)c2ccc(OC)c(OC)c2)cc1,-139
COc1ccc(Cl)cc1-c1nc(-c2ccc(Br)o2)no1,-123.0
CC(=O)CSc1nc2ccccc2o1,-75
